M1 antagonist: M1 muscarinic receptor (rat) antagonism; P08482; CHO-M1 cells, Fluo-4 calcium, ACh EC80 antagonist mode; active compounds read low; B-score at 10 µM; 64,000 tested, 3.4% active; AID 628;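 active means calcium fluorescence response, raw or row-and-column corrected B-score, differing from the plate sample mean either way at a set confidence level, mostly lower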
D1 mod: allosterically modulates the human D1 dopamine receptor. 58,000 tested, 5.9% active. B-score at 10 µM. P21728. AID 641. HEK293 D1, CRE-luciferase, dopamine EC30 potentiation; actives deviate in either direction;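 active means luminescence count or its row- and column-corrected plate score outside the 99.7% band of the plate's sample wells, on either side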
Target sequence (P21728 whole entry, looked up): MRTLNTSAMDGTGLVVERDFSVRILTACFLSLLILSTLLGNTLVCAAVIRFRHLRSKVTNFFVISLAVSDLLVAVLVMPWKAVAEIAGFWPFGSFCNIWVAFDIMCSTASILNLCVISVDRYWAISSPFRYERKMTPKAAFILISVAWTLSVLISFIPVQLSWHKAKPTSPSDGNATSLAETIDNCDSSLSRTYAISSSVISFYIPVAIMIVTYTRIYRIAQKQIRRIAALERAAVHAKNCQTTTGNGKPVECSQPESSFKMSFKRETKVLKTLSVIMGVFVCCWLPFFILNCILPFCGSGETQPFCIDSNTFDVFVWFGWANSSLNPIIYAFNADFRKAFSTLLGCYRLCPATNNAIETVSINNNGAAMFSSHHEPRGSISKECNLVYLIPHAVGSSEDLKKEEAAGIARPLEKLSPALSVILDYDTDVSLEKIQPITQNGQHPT
mHtt clearance: compounds clearing mutant huntingtin protein; HeLa Exon1htt(103Q)mCFP, aggregate imaging; zero = plate's median compound well; inhibition, % at 1.5 µM; 47,000 tested, 0.42% active;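 active means inhibition of aggregate fluorescence above about 70%, also judged a hit by eye on the cell image, limit read from the data, passing the limit was not always enough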;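 further: cells exposed to compound for three days before fixation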
M1 ag: activates the M1 muscarinic receptor; CHO-M1 cells, Fluo-4 calcium fluorescence, agonist mode; active compounds read high; 64,000 tested, 3% active; B-score at 10 µM;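 active means fluorescence rise, raw or as B-score row- and column-corrected plate score, outside the 99.7% band of its plate's samples, either direction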
M1 antag conf: confirmation of rat M1 muscarinic receptor antagonists. shares compounds with M1 antagonist. CHO-M1 cells, Fluo-4 calcium, ACh EC80 antagonism; active compounds read low. calcium response (max-min fluorescence) at 10 µM. 1,700 tested, 43% active. AID 677;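 active means calcium response below the same-plate mean of wells given acetylcholine alone at its 80%-effect dose, minus 3 SD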;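 further: raw fluorescence intensity difference in arbitrary instrument units and not normalized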
mGluR4 antag: selectivity test for M1 antagonists: human mGluR4 receptor; shares compounds with M1 antagonist; CHO-mGluR4 calcium flux, Fluo-4 fluorescence, glutamate EC80; active compounds read low; fluorescence response (max-min) at 10 µM; 1,700 tested, 0.9% active;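 active means fluorescence response below the plate's average for near-maximal glutamate wells, less 3 SD of those wells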;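 further: raw unnormalized fluorescence span taken in the window right after glutamate addition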
The depositor's hits bear a star; . = not tested or not shown. Compounds with a hit are over-represented: about 9.1% of the library has one in this group of screens.

SMILES	M1 antagonist	D1 mod	mHtt clearance	M1 ag	M1 antag conf	mGluR4 antag
C/C(=N\NC(=O)c1[nH]c2c([N+](=O)[O-])cc(C)cc2c1-c1ccccc1)c1cccnc1	.	.	-61	.	.	.
Cn1c(SCC(=O)Nc2nccs2)nnc1-c1ccncc1	-6.1*	-0.13	-15	-0.6	662	155
CCCCn1c(CN2CCN(C)CC2)nc2ccccc21	-4*	-0.76	.	0.5	324*	235
N#Cc1c(NCc2ccccc2)ccnc1NCc1cccnc1	-4.3*	-0.45	.	-0.08	441*	262
C=CC[N+](C)(C)CCCNC(=O)/C=N/O	0.68	.	.	0.14	.	.
CN1CCN(CCCC(=O)c2ccc(F)cc2)CC1	2.4	-1.6	15	-0.44	.	.
Cn1c(-c2ccc3c(c2)OCO3)cnc1N	-0.52	-1.1	-37	0.52	.	.
CC(=O)NC1(c2cccc(F)c2)CCN(C(=O)Nc2ccc(C#N)cc2)CC1	0.76	.	.	0.39	.	.
CCOc1ccc(N2CC(C(=O)Nc3ncccc3C)CC2=O)cc1 (configuration not stated)	0.15	-0.19	-28	1.1	.	.
COc1ccc(O)c(CN2CCN(C/C=C/c3ccccc3)CC2)c1	-11*	.	.	-2.4	454*	187
CC1(C)Cc2c(cnn2-c2ccccc2)-c2c1c1ccccc1n2CC(O)CBr (configuration not stated)	.	.	16	.	.	.
CCc1ccc(CN(C)CCc2ccccn2)cc1	-7.3*	-0.58	.	0.34	357*	208
Cc1ccnc(NC(=O)CCC(=O)N(CC(=O)NC2CCCCC2)CC2CCCO2)c1 (configuration not stated)	-2	0.53	50	2.3	.	.
CCc1nc(SCC(=O)Nc2cccc(C(F)(F)F)c2)c2c(=O)n(C)c(=O)n(C)c2n1	-0.091	.	-4	-1.2	.	.
CCOC(=O)c1cnn(-c2ncnc3sc4c(c23)CCC4)c1N	-2.7*	-0.11	23	-1.7	617	204
O=C(CN1CCN(c2ccccn2)CC1)N1c2ccccc2Sc2ccc(C(F)(F)F)cc21	-4*	0.12	.	-0.3	450*	171
COC(=O)CSC1=C(C#N)C(c2ccc(F)cc2)CC(=O)N1 (configuration not stated)	-2.2*	-0.33	62	-0.88	632	197
COc1ccc(-c2nc(C#N)c(N3CCCCCC3)o2)cc1OC	-0.44	2.2	.	0.79	.	.
Cc1ccc(S(=O)(=O)NCCCC(=O)C=[N+]=[N-])cc1	-3.3*	-0.066	-34	-0.66	610	240
CCOC(=O)c1cn2c3c(c(F)c(F)cc3c1=O)SC(N1CCOCC1)=N2	.	.	19	.	.	.
CN1CCN(c2ccc([N+](=O)[O-])c(-n3nc(-c4ccccc4)c4ccccc4c3=O)c2)CC1	.	.	32	.	.	.
O=C(NCc1ccc(F)cc1)c1cc(-c2ccco2)on1	-3.9*	1.2	4	-0.73	673	177
Cc1ccc(S(=O)(=O)N2CCCC(C(=O)NCCc3ccc4c(c3)OCO4)C2)cc1 (configuration not stated)	-0.035	0.058	.	-1.3	.	.
CN(C)S(=O)(=O)N(Cc1ccc(Br)cc1)c1ccccc1	-2.2*	0.11	-1	0	506	240
CCOc1cc(C#N)c(NC(=O)c2ccco2)cc1OCC	-11*	0.78	.	0.73	623	185
SMILES	M1 antagonist	D1 mod	mHtt clearance	M1 ag	M1 antag conf	mGluR4 antag
COc1ccc(OC)c(C2=Nn3c(nnc3-c3ccco3)SC2)c1	0.22	.	53	0.049	.	.
O=C(N/C(=N\O)c1ccccc1)Nc1ccc(Cl)cc1	-3.5*	-0.039	.	-0.36	487	210
COc1ccccc1Nc1nc(N)nc(CN2CCC(Cc3ccccc3)CC2)n1	-2.4*	-1.9	42	-0.3	452*	228
Cc1cc(C)nc(NC2=NCCN2C(=O)Nc2ccc(Cl)c(Cl)c2)n1	-4.1*	-0.082	-18	-0.73	475	217
COCCNc1nc(SCC(=O)N2CCN(c3ccccc3OC)CC2)nc2ccccc12	-3.4*	0.2	.	6.2	503*	222
COc1ccc(-c2noc(-c3cc(C)cc(C)c3)n2)cc1OC	-3.1*	-0.64	.	-1.4	468*	231
COc1ccc(Oc2coc3c(CN(C)C)c(O)ccc3c2=O)cc1	-3.7*	-4.3*	-16	-0.058	445*	211
COc1ccccc1NC(=O)c1ccc(Cl)c(S(=O)(=O)N2CCOCC2)c1	0.23	0.22	.	-2	.	.
O=C(CCn1nc(-c2ccc(Cl)cc2)ccc1=O)N1CCN(c2ccccn2)CC1	-3*	2.2	.	1.3	584	247
CC(C)Cn1c(N)c(C(=O)NCC2CCCO2)c2nc3ccccc3nc21 (configuration not stated)	0.18	.	.	0.32	.	.
CCOC(=O)c1cnc2ccccc2c1NCCO	-2.9*	0.56	.	1.3	409*	212
COc1ccc(NC(=O)c2ccc(Cl)c(S(=O)(=O)N3CCc4ccccc4C3)c2)cn1	-1.5*	.	.	0.24	681	210
Cc1cc2c(c(=O)n1Cc1ccc3c(c1)OCO3)C(c1cccnc1)C(C#N)=C(N)O2 (configuration not stated)	0.022	-0.08	-1	-0.056	.	.
O=C(CN1CCOCC1)Nc1cccc(Cl)c1Cl	-0.47	1.7	.	0.4	.	.
O=C1C(Cl)=C(N2CCCCCC2)C(=O)N1c1ccccc1	-3.1*	-1.2	.	0.13	219*	148
C=CCn1c(SCc2nc3ccccc3[nH]2)nnc1-c1ccncc1	-16*	0.74	.	-0.45	643	243
CCCCOc1ccc(CN2CCC(O)CC2)cc1	-2.2*	0.04	.	-0.33	518	257
N#Cc1cn(CC(=O)NCC2CCCO2)c2ccccc12 (configuration not stated)	-0.47	0.2	-10	1.8	.	.
Cc1nnsc1C(=O)NC(C)C12CC3CC(CC(C3)C1)C2 (configuration not stated)	.	.	28	.	.	.
O=C(NC1CC2CCC(C1)N2C(=O)NCc1ccccc1)C1CC1 (configuration not stated)	-2.2*	0.91	.	0.03	419*	241
CN(C)c1ccc(-c2nn3c(-c4ccccc4Cl)nnc3s2)cc1	-5.9*	0.59	.	-0.37	527	198
Cc1ccc2c(CC(=O)OCn3nnc4ccccc4c3=O)coc2c1	-4.9*	0.081	-10	-0.58	323*	232
CC1(C)CC(=O)C2=C(C1)N(Cc1cccnc1)C(=O)C2(NC(=O)c1ccc(F)cc1)C(F)(F)F (configuration not stated)	.	.	20	.	.	.
CCn1nnnc1NCc1ccc(N2CCCC2)cc1	-17*	-0.21	.	-1.2	503*	215
CN(C)c1nc(OCCOC(=O)COc2ccc(Cl)cc2Cl)nc(N(C)C)n1	0.32	-0.19	.	-1	.	.
